Measurements reported in PubChem BioAssay (NCATS).
A number with no mark means an inactive call. Records with an inconclusive call do not appear. Entries that show only a call come without a potency. The source made the active and inactive calls. Calls come from the whole dose curve; as a rule, active = well fitted curve in the direction sought with a large enough effect; inconclusive = small, poorly fitted or top-dose-only effect, or another doubt; inactive = no such curve, though single readings can be large; an effect the other way counts as inactive or inconclusive.

Tests used:
[1] = tested on: Nanoluciferase (engineered Oplophorus gracilirostris luciferase); assay: Primary Nanoluciferase (NLuc) qHTS assay for identification of artifact compounds. (AID 1845222); details: NLuc-conditioned medium, Nano-Glo luminescence, 5 min; series mostly up to 54.1 µM
Summary of the method: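 Compounds are pinned into diluted (1:55) conditioned medium of NLuc-expressing S16 cells and held 15 min at room temperature protected from light. Nano-Glo substrate follows, and luminescence is read 5 min later.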

[2] = Primary redox qHTS assay for identification of artifact compounds. (AID 1845223); details: Amplex Red/HRP redox cycling with DTT, fluorescence; series mostly up to 53.8 µM
Summary of the method: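 Amplex Red (25 uM) and HRP (250 mU/mL) in HBSS, with compounds for 15 min, then 250 uM DTT for 30 min, room temperature, dark. Fluorescence 525/598 nm read; normalized to DMSO and 10 uM DA3003; Hill fit.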

## COc1c(O)cc2c(c1O)C(=O)O[C@H](C)[C@H]2O
[1]
  Potency: inactive
[2]
  Potency: inactive

## CC1(C)C(=O)CCC2(C)C1C(O)C=C1COC(=O)C12O (centres undefined)
[1]
  Potency: inactive
[2]
  Potency: inactive

## CC1(C)CCC[C@]2(C)C1CC=C(CO)[C@H]2CC/C(=C/CO)CO (some centres undefined)
[1]
  Potency: inactive
[2]
  Potency: inactive

## CC[C@@H](Nc1c(Nc2cccc(C(=O)N(C)C)c2O)c(=O)c1=O)c1ccc(C)o1
[1]
  Potency: inactive
[2]
  Potency: inactive

## CC(=O)NC(C(=O)OC1CCC(C)(C)C2CC=C3C(=O)OCC3C12C)C(C)C (centres undefined)
[1]
  Potency: inactive
[2]
  Potency: inactive

## CC(NC(=O)CC(=O)O)C(=O)Nc1ccccc1C(N)=O (centres undefined)
[1]
  Potency: inactive
[2]
  Potency: inactive

## C[C@@H]1O[C@@H](OC2C(O[C@H]3[C@H](O[C@H]4CC[C@@]5(C)C(CC[C@]6(C)C5CC=C5C7CC(C)(C)CC(O)[C@]7(C)CC[C@]56C)C4(C)C)O[C@H](C(=O)O)[C@@H](O)[C@@H]3O)OC(CO)C(O)C2O)[C@H](O)[C@H](O)[C@H]1O (some centres undefined)
[1]
  activity, negative = inhibition: 0% [at 11.6 µM]
[2]
  redox activity (% of DA3003): 6.57% [at 11.5 µM]

## COC(=O)[C@]1(Cc2ccc(O)c(CC=C(C)C)c2)OC(=O)C(O)=C1c1ccc(O)cc1
[1]
  Potency: inactive
[2]
  Potency: inactive

## O=C(O)CCc1cc2ccoc2cc1O[C@@H]1O[C@H](CO)[C@@H](O)[C@H](O)[C@H]1O
[1]
  Potency: inactive
[2]
  Potency: inactive

## COc1cc(Nc2nc3ccccc3nc2NS(=O)(=O)c2cccc(NC(=O)c3ccc(C)c(OC)c3)c2)cc(OC)c1
[1]
  Potency: inactive
[2]
  Potency: inactive

## C[C@@H]1CC[C@]2(C(=O)O)CC[C@]3(C)C(=CCC4[C@@]5(C)C[C@@H](O)[C@H](O)[C@@](C)(CO)C5CC[C@]43C)C2[C@H]1C (some centres undefined)
[1]
  Potency: inactive
[2]
  Potency: inactive

## C=C[C@H]1[C@H](O[C@@H]2O[C@H](CO)[C@@H](O)[C@H](O)[C@H]2O)OC=C(C(=O)OC)[C@H]1CCO
[1]
  Potency: inactive
[2]
  Potency: inactive

## CC(C)=CCc1c(O)cc2oc3cc(C)cc(O)c3c2c1C
[1]
  Potency: inactive
[2]
  Potency: inactive

## CC[C@@H](C)[C@H](N)C(=O)N1Cc2ccccc2C1
[1]
  Potency: inactive
[2]
  Potency: inactive

## COc1cc(C2OCC3(O)C(c4ccc(O[C@@H]5O[C@H](CO)[C@@H](O)[C@H](O)[C@H]5O)c(OC)c4)OCC23O)ccc1O (some centres undefined)
[1]
  Potency: inactive
[2]
  Potency: inactive

## C[C@]1(O)CC[C@@H]2C(C(=O)O)=CO[C@@H](O[C@@H]3O[C@H](COC(=O)/C=C/c4ccc(O)c(O)c4)[C@@H](O)[C@H](O)[C@H]3O)[C@@H]21
[1]
  Potency: inactive
[2]
  Potency: inactive

## CC1=C2CC(=O)C(C)CC/C=C(\C)CC2(O)OC1=O (centres undefined)
[1]
  Potency: inactive
[2]
  Potency: inactive

## c1ccc2c(Nc3nnc(-c4ccncc4)s3)cccc2c1
[1]
  Potency: inactive
[2]
  Potency: inactive

## O=C(O)c1ccc(NC(=O)[C@H](CC2CCCC2)n2cnc(C(F)(F)F)c2)nc1
[1]
  Potency: inactive
[2]
  Potency: inactive

## CC(C)(C)NS(=O)(=O)c1ccc(-c2ccc3[nH]nc(N)c3c2)cc1
[1]
  Potency: inactive
[2]
  Potency: inactive

## CN1CCN(c2nc(-c3ccc(C(=O)NC4(C(=O)NCC#N)CCCCC4)cc3)cs2)CC1
[1]
  Potency: inactive
[2]
  Potency: inactive

## C[C@@H]1O[C@@H](O[C@H]2[C@H](OC(=O)[C@]34CCC(C)(C)C[C@H]3C3=CCC5[C@@]6(C)CC[C@H](O[C@@H]7O[C@H](CO[C@@H]8OC[C@H](O)[C@H](O)[C@H]8O[C@@H]8OC[C@@H](O)[C@H](O)[C@H]8O)[C@@H](O)[C@H](O)[C@H]7O)C(C)(C)C6CC[C@@]5(C)[C@]3(C)C[C@H]4O)O[C@H](CO)[C@@H](O)[C@@H]2O)[C@H](O[C@@H]2O[C@H](CO)[C@@H](O)[C@H](O)[C@H]2O)[C@H](O)[C@H]1O[C@@H]1OC[C@@H](O)[C@H](O[C@@H]2OC[C@@H](O)[C@H](O)[C@H]2O)[C@H]1O (some centres undefined)
[1]
  activity, negative = inhibition: 3.87% [at 6.45 µM]
[2]
  redox activity (% of DA3003): 13.7% [at 6.41 µM]

## Cc1cc(C)c2nc(-c3ccccn3)cc(C(=O)Nc3ccc(S(=O)(=O)Nc4onc(C)c4C)cc3)c2c1
[1]
  Potency: inactive
[2]
  Potency: inactive

## CC1=C[C@H](O)[C@H]2C(C)(C)CCC[C@]2(C)[C@@]1(O)CO
[1]
  Potency: inactive
[2]
  Potency: inactive

## COC1OC(O)C2(CCC3(O2)C(C)CC2OC(=O)C4(C)CCCC3(C)C24)C1O (centres undefined)
[1]
  Potency: inactive
[2]
  Potency: inactive

## C=C1CC[C@H]2[C@@](C)(CCC(O)[C@@]2(C)CO)[C@@H]1/C=C/C(=C\C(=O)O)C(=O)O (some centres undefined)
[1]
  Potency: inactive
[2]
  Potency: inactive

## CC1(C)CC2C3=CCC4[C@@]5(C)CC[C@H](OC6OCC(O)C(OC7OC(CO)C(O)C(O)C7O)C6O)C(C)(C)C5CC[C@@]4(C)[C@]3(C)C[C@H](O)[C@@]2(CO)[C@H](OC(=O)c2ccccc2)C1 (some centres undefined)
[1]
  activity, negative = inhibition: -2.24% [at 11.6 µM]
[2]
  redox activity (% of DA3003): -2.38% [at 11.5 µM]
